AHR activator – AHR activators, primary screen, cell-based, luminescence, luciferase reporter, human | activation, % at 5 µM | 2.5% of 320,000 active | AHR-responsive luciferase reporter cells; in the data active means activation above about 47%;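 further: 0% = vehicle wells and 100% = reference agonist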
hcDAF-12 act – H. contortus DAF-12 nuclear receptor activators, primary screen, cell-based, luminescence, HEK293, lit1-tk-luc reporter. HEK293 hcDAF-12 lit1-tk-luc reporter; 0% DMSO, 100% Δ7-dafachronic acid. activation, % at 6.8 µM. 1.4% of 370,000 active. AID 652067, 2013;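 active means activation above the mean of all tested compounds plus 3 SD, cut at about 5.5% in these data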;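 further: 100% = response to 3 µM Δ7-dafachronic acid high control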
DAX1 inh-1 – DAX1 (NR0B1) inhibitors on StAR promoter, primary screen, cell-based, luminescence, SF-1 (NR5A1), full-length DAX-1 | inhibition, % at 6.8 µM | 1.1% of 370,000 active | AID 652010, 2013 | HEK293T StAR-luciferase reporter, SF-1/DAX-1 repression relief;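 active means inhibition above the mean over all tested compounds plus 3 SD, cut at about 3.6% in these data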;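 further: 0% = DAX-1 cells with DMSO and 100% = cells lacking DAX-1 with DMSO; higher inhibition means more luminescence from relief of DAX-1 repression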
hgDAF-12 ag – H. glycines DAF-12 receptor agonists, primary screen, cell-based, luminescence, HEK293, GAL4 fusion, UAS-luciferase; 1.8% of 370,000 active; HEK293 GAL4-hgDAF12 UAS-luciferase reporter, agonist luminescence; normalized to butyrate control; Nuclear hormone receptor DAF-12 (Heterodera glycines), GAL4 fusion; activation, % at 6.8 µM;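 active means activation above a cutoff set at the mean of all screened compounds plus 3 SD, cut at about 10% in these data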;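 further: 0% = DMSO wells and 100% = sodium butyrate wells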
DAX1 inh-2 – DAX1 (NR0B1) inhibitors, primary screen, cell-based, HEK293, Gal4-DAX1, luciferase luminescence; HEK293 Gal4-DAX1 luciferase reporter; inhibition, % at 6.75 µM; 0.99% of 340,000 active; AID 504766, 2011;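 active means inhibition above the mean over all tested compounds plus 3 SD, cut at about 4.2% in these data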;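 further: 0% = DAX1-transfected cells with DMSO and 100% = empty-vector control cells with DMSO; inhibition shows as a rise in luminescence from relieved DAX1 repression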
Target sequence (P51843 207-470 limits assumed): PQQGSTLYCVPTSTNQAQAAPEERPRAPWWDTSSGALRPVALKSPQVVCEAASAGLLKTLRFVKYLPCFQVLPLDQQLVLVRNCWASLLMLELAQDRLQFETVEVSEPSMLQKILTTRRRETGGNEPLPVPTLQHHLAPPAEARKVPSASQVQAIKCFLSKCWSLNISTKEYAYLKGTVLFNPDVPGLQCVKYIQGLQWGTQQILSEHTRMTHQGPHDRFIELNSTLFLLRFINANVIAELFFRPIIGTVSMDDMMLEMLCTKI
ssDAF12 agonist – S. stercoralis DAF-12 nuclear receptor activators, primary screen, cell-based, luminescence, HEK293, GRIP1 co-expression, lit1-tk-luc. HEK293 ssDAF-12/GRIP1 lit1-tk-luc reporter; % of 3 µM dafachronic acid response. activation, % at 6.8 µM. 1% of 370,000 active;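 active means activation above the mean over all tested compounds plus 3 SD, cut at about 0.9% in these data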;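 further: 0% = DMSO-only wells and 100% = 3 µM delta7-dafachronic acid wells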
AHR act cf – AHR activators, confirmation, cell-based, luminescence, luciferase reporter, human. AID 2845, 2010. activation, % at 9 µM. human cells, AHR-responsive luciferase reporter. shares compounds with AHR activator. 87% of 2,300 active; in the data active means activation above about 49%;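 further: HepG2 hepatoma cells carrying a DRE-driven firefly luciferase reporter; 0% = vehicle wells and 100% = reference agonist wells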
PXR act counter – human PXR activators, counter-screen for AHR activator project, cell-based, luciferase luminescence | cell-based PXR reporter | shares compounds with AHR activator | 88% of 2,300 active | activation, % at 11.6 µM | AID 434939, 2010; in the data active means activation above about 11%;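 further: human hepatoma DPX-2 cells expressing full-length human PXR; 0% = DMSO and 100% = reference agonist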
Target sequence (O75469 whole entry, looked up): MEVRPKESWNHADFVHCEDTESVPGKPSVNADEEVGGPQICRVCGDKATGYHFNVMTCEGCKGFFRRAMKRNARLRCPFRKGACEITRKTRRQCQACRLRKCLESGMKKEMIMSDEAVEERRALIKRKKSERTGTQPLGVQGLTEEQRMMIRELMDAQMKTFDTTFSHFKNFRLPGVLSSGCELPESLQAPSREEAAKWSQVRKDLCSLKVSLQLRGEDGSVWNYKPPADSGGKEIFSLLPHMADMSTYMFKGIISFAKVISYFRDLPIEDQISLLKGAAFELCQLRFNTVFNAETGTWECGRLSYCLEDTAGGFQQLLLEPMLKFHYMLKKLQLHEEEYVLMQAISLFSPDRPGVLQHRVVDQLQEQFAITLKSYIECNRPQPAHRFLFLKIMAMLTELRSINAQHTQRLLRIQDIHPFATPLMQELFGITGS
DAX1 inh confirm – DAX1 (NR0B1) inhibitors relieving SF-1 repression, confirmation, cell-based, luminescence, HEK293T, full-length DAX-1, SF-1 activated StAR promoter; HEK293T StAR-promoter luciferase reporter, SF-1/DAX-1 repression; 87% of 2,400 active; AID 652134, 2013; shares compounds with DAX1 inh-1; inhibition, % at 6.8 µM;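 active means inhibition above the average of every tested compound plus 3 SD, cut at about 3.8% in these data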;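 further: 0% = DAX-1 cells with DMSO and 100% = no DAX-1 control cells with DMSO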
SF1 AF2mut Luc – StAR reporter signal changes without DAX1, counter-screen for DAX1 inhibitor project, cell-based, luminescence, AF-2 mutant SF-1, transactivation. shares compounds with DAX1 inh-1. HEK293 StAR-luciferase, SF-1 AF2 mutant. inhibition, % at 6.8 µM. 78% of 2,400 active;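 active means inhibition above the mean of all tested compounds plus 3 SD, cut at about 3% in these data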;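 further: 0% = DAX-1 transfected cells with DMSO and 100% = cells without DAX-1 with DMSO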
LXR ag – LXR agonists, Gal4 luciferase reporter, confirmation, counter-screen for hcDAF-12 agonist project, cell-based, luminescence, HEK293, H. contortus campaign; shares compounds with hcDAF-12 act; HEK293 Gal4-LXR tk-luc reporter, 24 h; normalized: DMSO 0%, positive control 100%; activation, % at 6.8 µM; 3,400 tested, under 10 active;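 active means mean percent activation of the reporter above a cutoff set as the average over tested compounds plus their standard deviation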
hcDAF12 conf – H. contortus DAF-12 receptor agonists, confirmation, cell-based, luminescence, HEK293, lit1-tk-luc, triplicate; shares compounds with hcDAF-12 act; HEK293 hcDAF-12 lit1-tk-luc reporter; % of Δ7-dafachronic acid response; activation, % at 6.8 µM; 61% of 3,400 active;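 active means mean activation across triplicate tests above the threshold derived from the earlier primary screen, cut at about 5.5% in these data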;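 further: 0% = DMSO only wells and 100% = 3 µM Δ7-dafachronic acid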
Starred values were filed as active, the others as inactive. Hits are enriched below; roughly 5.7% of the tested compounds scored in any of these assays.

Results for c1ccc(CCNc2nc(-c3ccccn3)nc3ccccc23)cc1 ?
AHR activator: -7.1; hcDAF-12 act: -3.6; DAX1 inh-1: -2.3; hgDAF-12 ag: -9.5; DAX1 inh-2: -6.5; ssDAF12 agonist: -1.9

Results for O=C1c2ccccc2C(c2nnnn2Cc2ccccc2)N1CCc1c[nH]c2ccccc12 (stereo not drawn) ?
hcDAF-12 act: 0.2; DAX1 inh-1: -3.3; hgDAF-12 ag: 8.9; ssDAF12 agonist: -0.4

Results for N/C(=N\OC(=O)c1ccc(Cl)cc1Cl)c1ccc(Cl)cc1 ?
AHR activator: 23.6; hcDAF-12 act: 2.2; DAX1 inh-1: -0.1; hgDAF-12 ag: 2.3; DAX1 inh-2: 4.2; ssDAF12 agonist: 0.0

What do the screens show for `COC(=O)c1sccc1NC(=O)c1ccc(C(C)C)cc1`?
AHR activator: 95.4*; hcDAF-12 act: 7.1*; DAX1 inh-1: 0.3; hgDAF-12 ag: 4.0; DAX1 inh-2: 1.2; ssDAF12 agonist: 0.2; AHR act cf: 96.9*; PXR act counter: 14.8*; LXR ag: 0.2; hcDAF12 conf: 6.8*

How did COc1ccccc1-c1nnc(-c2ccc(C)cc2)o1 do in these assays?
AHR activator: 80.7*; hcDAF-12 act: 8.0*; DAX1 inh-1: 2.2; hgDAF-12 ag: 11.5*; DAX1 inh-2: 8.4*; ssDAF12 agonist: 0.5; AHR act cf: 122.7*; PXR act counter: 39.2*; LXR ag: 1.0; hcDAF12 conf: 8.5*

How did O=c1c2ccccc2cnn1-c1ccc(Br)cc1 do in these assays?
AHR activator: 136.2*; hcDAF-12 act: 11.2*; DAX1 inh-1: 3.9*; hgDAF-12 ag: 15.6*; DAX1 inh-2: 1.6; ssDAF12 agonist: 2.1*; AHR act cf: 109.3*; PXR act counter: 38.1*; LXR ag: 1.1; hcDAF12 conf: 12.1*

Results for CCOc1ccc(NC(=O)c2cc3ccccc3cc2OC)cc1 ?
AHR activator: 82.8*; hcDAF-12 act: 7.0*; DAX1 inh-1: -0.3; hgDAF-12 ag: 7.5; DAX1 inh-2: 6.3*; ssDAF12 agonist: 0.0; AHR act cf: 90.5*; LXR ag: 0.6; hcDAF12 conf: 6.1*

How did FC(F)(F)c1ccccc1Cc1c(-c2ccco2)nc2c3ccccc3ccn12 do in these assays?
hcDAF-12 act: 2.4; DAX1 inh-1: -1.0; hgDAF-12 ag: -1.3; ssDAF12 agonist: 0.6

How did COC(=O)CCCNC(=O)c1ccc2oc(CCCc3ccccc3)nc2c1 do in these assays?
AHR activator: 4.9; hcDAF-12 act: 0.5; DAX1 inh-1: 0.2; hgDAF-12 ag: 3.9; DAX1 inh-2: 0.7; ssDAF12 agonist: -0.4

What do the screens show for `N/C(=N\OC(=O)c1ccc(Br)o1)c1ccccn1`?
AHR activator: 79.2*; hcDAF-12 act: 8.3*; DAX1 inh-1: 9.4*; hgDAF-12 ag: 10.3; DAX1 inh-2: 1.1; ssDAF12 agonist: 0.7; AHR act cf: 28.7; PXR act counter: 21.9*; DAX1 inh confirm: 14.6*; SF1 AF2mut Luc: 6.2*; LXR ag: 0.8; hcDAF12 conf: 2.6

How did O=C(OCC(=O)N1CCCc2ccccc21)c1cc(Br)ccc1O do in these assays?
AHR activator: 3.7; hcDAF-12 act: -0.6; DAX1 inh-1: 1.4; hgDAF-12 ag: 2.8; DAX1 inh-2: 1.4; ssDAF12 agonist: -0.4

Results for Nc1c(Br)cc2oc(-c3ccccc3)nc2c1Br ?
AHR activator: 84.4*; hcDAF-12 act: 7.4*; DAX1 inh-1: 2.0; hgDAF-12 ag: 7.5; DAX1 inh-2: 5.0*; ssDAF12 agonist: 1.1*; AHR act cf: 133.7*; PXR act counter: 12.9*; LXR ag: 1.2; hcDAF12 conf: 16.9*

Results for Clc1cccc(Cc2c(-c3ccccc3)nc3c4ccccc4ccn23)c1 ?
hcDAF-12 act: 0.2; DAX1 inh-1: 0.9; hgDAF-12 ag: 0.1; ssDAF12 agonist: 0.2

Results for Cc1ccc(C(=O)N=c2sccn2C)cc1C ?
AHR activator: 193.7*; hcDAF-12 act: 13.6*; DAX1 inh-1: 10.2*; hgDAF-12 ag: 12.5*; DAX1 inh-2: 1.0; ssDAF12 agonist: 1.6*; AHR act cf: 136.0*; PXR act counter: 41.3*; DAX1 inh confirm: 11.4*; SF1 AF2mut Luc: 7.2*; LXR ag: 1.4; hcDAF12 conf: 11.5*

Results for COc1ccc(C2CC(c3cccs3)=NN2S(C)(=O)=O)cc1 (stereo not drawn) ?
AHR activator: 6.1; hcDAF-12 act: 1.7; DAX1 inh-1: 1.4; hgDAF-12 ag: 3.4; DAX1 inh-2: 2.0; ssDAF12 agonist: -1.6

Results for Cc1cc(=O)[nH]c(-c2ccccc2O)n1 ?
AHR activator: 3.1; DAX1 inh-2: 0.5

Screens deposited in PubChem BioAssay by The Scripps Research Institute Molecular Screening Center.
